# Unmarked numbers belong to inactive results. Records with an inconclusive call do not appear. A call without a number means that no potency is given here. Calls of active or inactive are those of the source. Calls come from the whole dose curve; as a rule, active = well fitted curve in the direction sought with a large enough effect; inconclusive = small, poorly fitted or top-dose-only effect, or another doubt; inactive = no such curve, though single readings can be large; an effect the other way counts as inactive or inconclusive.
# Assays:
# [1] = Cell Viability - H-4-II-E (AID 543); note: nearly all actives have a fitted effect of over 35% in size
# Summary of the method: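 Rat hepatoma H-4-II-E cells (1500/well) were plated, incubated 5 hr at 37 °C, then exposed to compounds for 40 hr at 37 °C. Cellular ATP was read by CellTiter-Glo luminescence; AC50 came from Hill-equation fits of concentration-response data.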
# [2] = Cell Viability - SH-SY5Y (AID 544); settings: SH-SY5Y neuroblastoma cell viability; viability change, negative = cytotoxic: at 92.2 µM (top of the series); note: nearly all actives have a fitted effect of over 55% in size; note: potency is the fitted concentration of half-maximal effect
# Summary of the method: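 Human neuroblastoma SH-SY5Y cells (1500/well) in complete medium were exposed to compounds for 40 hr at 37 °C; intracellular ATP was then quantified by CellTiter-Glo luminescence after 20 min at room temperature. AC50 came from Hill-equation concentration-response fits.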
# [3] = Cell Viability - Renal Proximal Tubule (AID 545); note: nearly all actives have a fitted effect of over 40% in size
# Summary of the method: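 Rat renal proximal tubule primary cells, 1000/well, exposed to compounds for 40 hr at 37 °C in complete medium; cellular ATP read by CellTiter-Glo luminescence. AC50 from concentration-response fitted with standard Hill equation.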
# [4] = Cell Viability - Mesenchymal (AID 546);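 note: cells exposed to compound for 40 hours before reading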
# Summary of the method: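 AC50 values reflect the drop in intracellular ATP in a human kidney mesenchymal line derived from normal glomeruli. Treatment lasts 40 hr at 37 °C in complete medium, and the signal comes from CellTiter-Glo luminescence.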
# [5] = Cellular Toxicity (caspase-3) HepG2 (AID 654);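 note: cells exposed to compound for 16 hours before reading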
# Summary of the method: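 HepG2 cells (1500/well) in complete medium were treated with compounds for 16 hr at 37 °C. Caspase-3/7 activity was then read as luminescence from peptide-aminoluciferin cleavage. AC50 came from Hill fits, normalized to DMSO and 100 uM tamoxifen.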
# [6] = Cellular Toxicity (caspase-3) Jurkat (AID 655); settings: Jurkat caspase-3 activation, luminescence; caspase-3 activation: at 92.2 µM (top of the series), DMSO = 0%, tamoxifen = 100%;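 note: cells exposed to compound for 16 h at 37 °C before reading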
# Summary of the method: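 Jurkat cells (5000/well) in complete medium exposed 16 h at 37 C; caspase-3/7 activity read by Caspase-Glo luminescence after 20 min at room temperature. Normalized to DMSO and 100 uM tamoxifen; AC50 from Hill fits.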
# [7] = Cellular Toxicity (caspase-3) HUV-EC-C (AID 656)
# Summary of the method: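 HUV-EC-C cells (1000/well) in complete medium, compound-treated 16 h at 37 °C; caspase-3/7 activity read by Caspase-Glo 3/7 luminescence. Normalized to DMSO (basal) and 100 uM tamoxifen (100%); AC50 from Hill-equation concentration-response fits.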
# [8] = Cellular Toxicity (caspase-3) SHSY5Y (AID 657)
# Summary of the method: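 SH-SY5Y human neuroblastoma cells, 1500/well, exposed to compound for 16 hours at 37 °C in complete medium. Caspase-3/7 activity read by Caspase-Glo luminescence after 1 hr at room temperature, normalized to DMSO and 10 uM staurosporine; AC50 from Hill fit.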
# [9] = Cellular Toxicity (caspase-3) BJ (AID 658)
# Summary of the method: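 Readout: Caspase-Glo 3/7 luminescence increase in BJ cells after 16 hr treatment at 37 °C. Staurosporine and tamoxifen served as positive controls; AC50 values came from Hill modelling of data normalized to DMSO and 10 uM staurosporine.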
# [10] = Cellular Toxicity (caspase-3) MRC-5 (AID 659)
# Summary of the method: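 Concentration-dependent caspase 3/7 activation is measured in human normal lung fibroblasts (MRC-5) following 16-hour treatment. AC50 values come from standard Hill-equation modeling of luminescence normalized to DMSO and 10 uM staurosporine.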
Compound,Potency [1],Potency [2],Potency [3],Potency [4],Potency [5],caspase-3 activation [6],outcome [7],outcome [8],outcome [9],outcome [10]
CC(C)C(C)C,inactive,inactive,inactive,inactive,inactive,-0.000823%,inactive,inactive,inactive,inactive
C1CCC2OC2C1 (stereo not given),inactive,inactive,inactive,inactive,inactive,0.319%,inactive,inactive,inactive,inactive
CCC(C)(C)OC,inactive,inactive,inactive,inactive,inactive,1.32%,inactive,inactive,inactive,inactive
Cc1cc(C(=O)O)ccc1[N+](=O)[O-],inactive,inactive,inactive,inactive,inactive,-1.06%,inactive,inactive,inactive,inactive
Cc1ccccc1Br,inactive,inactive,inactive,inactive,inactive,-0.129%,inactive,inactive,inactive,inactive
O=C(O)c1ccccc1[N+](=O)[O-],inactive,inactive,inactive,inactive,inactive,-0.644%,inactive,inactive,inactive,inactive
O=C(O)c1ccccc1C(=O)O,inactive,inactive,inactive,inactive,inactive,2.22%,inactive,inactive,inactive,inactive
O=c1[nH][nH]c(=O)c2cc([N+](=O)[O-])ccc12,inactive,inactive,inactive,inactive,inactive,-0.126%,inactive,inactive,inactive,inactive
Cc1cccc(Br)c1,inactive,inactive,inactive,inactive,inactive,-1.22%,inactive,inactive,inactive,inactive
Nc1ccc([N+](=O)[O-])c(N)c1,inactive,inactive,inactive,inactive,inactive,0.952%,inactive,inactive,inactive,inactive
CCC(C)O (stereo not given),inactive,inactive,inactive,inactive,inactive,0.184%,inactive,inactive,inactive,inactive
Cc1ccccc1C(N)=O,inactive,inactive,inactive,inactive,inactive,1.13%,inactive,inactive,inactive,inactive
CCOC(C)(C)C,inactive,inactive,inactive,inactive,inactive,-1.17%,inactive,inactive,inactive,inactive
Cc1ccc2c(c1[N+](=O)[O-])C(=O)c1ccccc1C2=O,inactive,inactive,inactive,inactive,inactive,-1.22%,inactive,inactive,inactive,inactive
O=C(O)CN(CC(=O)O)CC(=O)O,inactive,inactive,inactive,inactive,inactive,1.43%,inactive,inactive,inactive,inactive
O=[N+]([O-])c1ccc2nc[nH]c2c1,inactive,inactive,inactive,inactive,inactive,0.964%,inactive,inactive,inactive,inactive
C=CCCCC,inactive,inactive,inactive,inactive,inactive,0.169%,inactive,inactive,inactive,inactive
CC(=O)OCc1ccco1,inactive,31.6 µM (active),inactive,inactive,inactive,13.6%,inactive,inactive,inactive,inactive
CC(C)(C)c1ccc(OCC2CO2)cc1 (stereo not given),inactive,inactive,inactive,inactive,inactive,15.6%,inactive,inactive,inactive,inactive
C/C=C(/C)C#N,inactive,inactive,inactive,inactive,inactive,1.22%,inactive,inactive,inactive,inactive
CCCCCCCCCCCCOCC1CO1 (stereo not given),inactive,inactive,inactive,inactive,inactive,3.67%,inactive,inactive,inactive,inactive
CC(C)=CCC/C(C)=C/C=O,inactive,inactive,inactive,inactive,inactive,0.822%,inactive,inactive,inactive,inactive
CCCCC=O,inactive,inactive,inactive,inactive,inactive,-1.47%,inactive,inactive,inactive,inactive
CC(C)(c1cc(Br)c(OCC(Br)CBr)c(Br)c1)c1cc(Br)c(OCC(Br)CBr)c(Br)c1 (stereo not given),inactive,inactive,inactive,inactive,inactive,99.2% (active),inactive,inactive,inactive,inactive
CCOCC(=O)O,inactive,inactive,inactive,inactive,inactive,-1.08%,inactive,inactive,inactive,inactive
CC(=C/C=C/C(C)=C/C=C/C=C(C)/C=C/C=C(C)/C=C/C(=O)O)/C=C/C(=O)O,inactive,inactive,inactive,inactive,inactive,-0.472%,inactive,inactive,inactive,inactive

Compound,Potency [1],Potency [2],Potency [3],Potency [4],Potency [5],caspase-3 activation [6],outcome [7],outcome [8],outcome [9],outcome [10]
OC(CCl)CCl,inactive,inactive,inactive,inactive,inactive,0.028%,inactive,inactive,inactive,inactive
O=[N+]([O-])c1ccccc1CCO,inactive,inactive,inactive,inactive,inactive,0.961%,inactive,inactive,inactive,inactive
Cc1cc(C)cc(O)c1,inactive,inactive,inactive,inactive,inactive,0.986%,inactive,inactive,inactive,inactive
N#CC1(O)CCCCC1,inactive,inactive,inactive,inactive,inactive,1.9%,inactive,inactive,inactive,inactive
Cc1cccc(C(=O)O)c1[N+](=O)[O-],inactive,inactive,inactive,inactive,inactive,0.0965%,inactive,inactive,inactive,inactive
CC(C)CCOC(=O)/C=C/c1ccccc1,inactive,inactive,inactive,inactive,inactive,0.824%,inactive,inactive,inactive,inactive
CSc1ccc(C=O)cc1,inactive,inactive,inactive,inactive,inactive,1.05%,inactive,inactive,inactive,inactive
O=Cc1c(Cl)cccc1Cl,inactive,inactive,inactive,inactive,inactive,3.49%,inactive,inactive,inactive,inactive
CCN(CC)c1cccc(O)c1,inactive,inactive,inactive,inactive,inactive,0.712%,inactive,inactive,inactive,inactive
Nc1cccc(O)c1,inactive,inactive,inactive,inactive,inactive,0.69%,inactive,inactive,inactive,inactive
BrC/C=C/CBr,inactive,inactive,inactive,inactive,inactive,1.67%,inactive,inactive,inactive,inactive
FC(F)(F)c1cccc(Cl)c1,inactive,inactive,inactive,inactive,inactive,-0.146%,inactive,inactive,inactive,inactive
C=CC(=O)OCCCC,inactive,inactive,inactive,inactive,inactive,0.501%,inactive,inactive,inactive,inactive
c1ccc(Oc2ccccc2)cc1,inactive,inactive,inactive,inactive,inactive,0.819%,inactive,inactive,inactive,inactive
CC(CCl)OC(C)CCl (stereo not given),inactive,inactive,inactive,inactive,inactive,1.36%,inactive,inactive,inactive,inactive
Cc1ccc(Cl)cc1,inactive,inactive,inactive,inactive,inactive,1.47%,inactive,inactive,inactive,inactive
C/C(C=O)=C/c1ccccc1,inactive,inactive,inactive,inactive,inactive,-0.305%,inactive,inactive,inactive,inactive
CCC(C)(C)C(=O)O,inactive,inactive,inactive,inactive,inactive,-0.0519%,inactive,inactive,inactive,inactive
Cc1ccco1,inactive,inactive,inactive,inactive,inactive,0.939%,inactive,inactive,inactive,inactive
CCc1ccccc1,inactive,inactive,inactive,inactive,inactive,1.71%,inactive,inactive,inactive,inactive
NC=O,inactive,inactive,inactive,inactive,inactive,2.21%,inactive,inactive,inactive,inactive
Nc1nc(CC(=O)O)cs1,inactive,inactive,inactive,inactive,inactive,0.779%,inactive,inactive,inactive,inactive
O=C(O[C@@H](C(=O)O)[C@@H](OC(=O)c1ccccc1)C(=O)O)c1ccccc1,inactive,inactive,inactive,inactive,inactive,1.56%,inactive,inactive,inactive,inactive
CCc1ccccc1O,inactive,inactive,inactive,inactive,inactive,0.741%,inactive,inactive,inactive,inactive
Nc1cccc2c(=O)[nH][nH]c(=O)c12,inactive,inactive,inactive,inactive,inactive,0.167%,inactive,inactive,inactive,inactive

# From PubChem BioAssay (NCATS)
